VDR inh – inhibitors of human vitamin D receptor; P11473; VDR-SRC2-3 peptide fluorescence polarization, 2 h; Potency, µM, for inactives: max response, negative = inhibition, usual class: inhibitors; 400,000 compounds, 0.93% hits; also: % is scaled to controls: 0 for no effect and ±100 for the full control effect
Target sequence (P11473 whole entry, looked up): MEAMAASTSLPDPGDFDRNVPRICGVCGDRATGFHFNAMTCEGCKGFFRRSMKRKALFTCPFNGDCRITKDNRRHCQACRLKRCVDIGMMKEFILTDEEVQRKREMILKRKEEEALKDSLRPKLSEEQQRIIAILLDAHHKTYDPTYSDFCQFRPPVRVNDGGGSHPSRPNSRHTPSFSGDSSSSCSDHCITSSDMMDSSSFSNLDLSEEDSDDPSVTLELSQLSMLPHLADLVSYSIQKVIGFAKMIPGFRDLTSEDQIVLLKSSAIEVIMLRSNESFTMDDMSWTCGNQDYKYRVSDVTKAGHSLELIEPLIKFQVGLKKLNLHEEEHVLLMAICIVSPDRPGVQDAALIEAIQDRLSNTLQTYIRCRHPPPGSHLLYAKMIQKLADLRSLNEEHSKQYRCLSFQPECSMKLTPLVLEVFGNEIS
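Signal is fluorescence polarization, reporting how far test compounds block the interaction of VDR with the SRC2-3 coregulator peptide after a 2 h room-temperature incubation.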
JMJD2A Tudor – blocks the human JMJD2A Tudor domain | Potency, µM (top dose mostly 114 µM), for inactives: at the top dose activity change, negative = inhibition, most hits filed as inhibitors | AlphaScreen JMJD2A-Tudor / H3K4me3 peptide binding | AID 504339 | 390,000 compounds, 4.4% hits | O75164; also: % is scaled to controls: 0 for no effect and ±100 for the full control effect; nearly all actives have a fitted effect of over 50% in size
L3MBTL1 block – L3MBTL1 (human) inhibition; Potency, µM (highest dose often 57.1 µM), inactives show top-dose activity, negative = inhibition, hits mostly inhibitors; Q9Y468; AlphaScreen L3MBTL1–H3K9me1 peptide binding; 230,000 compounds, 0.66% hits; also: % is scaled to controls: 0 for no effect and ±100 for the full control effect; nearly all actives have a fitted effect of over 60% in size
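Displacement of a biotinylated histone H3(1-15) peptide monomethylated at Lys9 (75 nM) from L3MBTL1 (50 nM) was measured by AlphaScreen after a 30 min room-temperature compound incubation; cefsulodin titration served as intraplate control.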
BAZ2B inh – BAZ2B (human) inhibition; 360,000 compounds, 4.4% hits; AlphaScreen BAZ2B-H3K14Ac peptide displacement; AID 504333; Potency, µM (series often up to 114 µM), for inactives: top-dose activity change, negative = inhibition, most hits filed as inhibitors; also: % is scaled to controls: 0 for no effect and ±100 for the full control effect; nearly all actives have a fitted effect of over 60% in size
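AlphaScreen displacement of biotin-H3(5-23)K14Ac peptide (50 nM final) from BAZ2B (50 nM final) in PBS pH 7.4, 0.01% Tween-20; complex preformed 30 min RT, then compounds (top 110 uM) 30 min RT, beads 20 min dark.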
PLK1 PBD block – inhibitors of human PLK1 polo-box domain binding | P53350 | Plk1 PBD binding of FITC phosphopeptide, fluorescence polarization | 360,000 compounds, 2.8% hits | AID 720504 | Potency, µM, for inactives: max response, negative = inhibition, usual class: inhibitors; also: series mostly up to about 57 µM; % is scaled to controls: 0 for no effect and ±100 for the full control effect; nearly all actives have a fitted effect of over 65% in size
HP1b binding inh – inhibitors of HP1-beta chromodomain binding to methylated histone tails; P83916; AlphaScreen HP1-beta / biotin-H3K9me3 peptide binding; Potency, µM (highest dose often 114 µM), without a hit: at the highest dose activity change, negative = inhibition, hits mostly inhibitors; 390,000 compounds, 0.56% hits; AID 540317; also: nearly all actives have a fitted effect of over 70% in size
Target sequence (P83916 whole entry, looked up): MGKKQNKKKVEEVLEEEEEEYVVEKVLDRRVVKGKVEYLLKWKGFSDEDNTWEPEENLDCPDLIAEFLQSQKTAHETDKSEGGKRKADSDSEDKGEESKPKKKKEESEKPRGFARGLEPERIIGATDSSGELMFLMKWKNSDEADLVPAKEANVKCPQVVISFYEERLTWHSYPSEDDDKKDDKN
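HP1-beta protein (50 nM final) preincubated 30 min at room temperature with biotinylated H3(1-18)K9me3 peptide (50 nM) in PBS pH 7.4, 0.01% Tween-20, then compound added for 30 min. AlphaScreen streptavidin donor/nickel chelate acceptor beads (10 ug/mL final), 30 min dark, luminescence read.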
* marks the source's active call; other numbers are inactive results; ? = inconclusive; nt = no result shown; [ ] = another dose, or the depositor's remark. Shown are actives, neighbours in structure and some others; about 6.9% of the full set was active somewhere. Calls follow the shape of the dose curve; as a rule, active = well fitted curve in the direction sought with a large enough effect; inconclusive = small, poorly fitted or top-dose-only effect, or another doubt; inactive = no such curve, though single readings can be large; an effect the other way counts as inactive or inconclusive. Potency is read from the fitted curve at half-maximal effect.

SMILES | VDR inh | JMJD2A Tudor | L3MBTL1 block | BAZ2B inh | PLK1 PBD block | HP1b binding inh
CCOc1ccc(C=C2C(=O)NC(=S)NC2=O)cc1OCC | 28µM* | ? | nt | nt | 8.4µM* | -3%
CN1CCCCC1c1ccc(-c2cccnc2)nc1 (configuration not stated) | -4% | -18% | 7% | ? | -2% | 32%
CCOC(=O)[C@]12Cc3cc(OC)ccc3[C@H]1N(CC(=O)OC)C(=O)c1ccccc12 | nt | nt | nt | nt | -2% | nt
COC(=O)[C@]1(C)CC[C@@]2(C)CC[C@@]3(C)C4=CC=C5C(=CC(=O)C(O)=C5C)[C@@]4(C)CC[C@@]3(C)C2C1 (some centres not stated) | 3.2µM* | nt | nt | nt | nt | nt
CCOc1cc2c(cc1OCC)-n1cccc1C(c1ccc(OC)c(OC)c1)NC2 (configuration not stated) | -5% | ? | nt | ? | -5% | 2%
CCOC(=O)Cn1c(C)[n+](C)c2cc(Cl)c(Cl)cc21 | 2% | 28µM* | -9% | -1% | -6% | 2%
O=C1NC(=O)C(Sc2ccccc2[N+](=O)[O-])C(=O)N1 | 40µM* | 28µM* | nt | 50µM* | 3µM* | ?
CCOC(=O)C1CCN(/C=C2/C(=O)NC(=O)N(Cc3ccco3)C2=O)CC1 | -5% | ? | 14µM* | ? | ? | -13%
Cc1c(C)c2ccc(OCC(=O)N3CCC[C@@H]3C(=O)O)c(C)c2oc1=O | -2% | ? | 13% | -9%[57.1 µM] | -9% | 16%
CCCCC/C=C\C/C=C\CCCCCCCCCC(=O)NCCO | -13% | nt | nt | nt | nt | nt
NCCNC[C@@H](N)CCCN=C(N)N[N+](=O)[O-] | -1% | nt | nt | nt | nt | nt
O=C(Nc1cccc(F)c1)N1CCCC2(CCN(C(=O)Oc3ccccc3)CC2)C1 | 11% | nt | nt | nt | nt | nt
COc1ccc(/C=C2/C(=O)NC(=O)N(Cc3ccco3)C2=O)cc1 | nt | nt | 8.9µM* | 32µM* | nt | nt
CCCCC/C=C\C/C=C\C/C=C\C/C=C\CCCC(=O)NCc1ccoc1 | 22µM* | nt | nt | nt | nt | nt
CCc1ccc(CNC(=O)C2CCN(C(=O)c3ccc(-n4c(C)cc5ccccc54)s3)CC2)cc1 | -2% | -28% | nt | ? | nt | 23%
CN1C(=O)/C(=C\c2ccc(N3CCCCC3)o2)C(=O)NC1=S | -1% | -21% | -8% | -25% | 68% | -3%
CCC1/C=C/C=CCC(C)C(O)[C@@](C)(O)C(=O)C(C)C(O)C(C)C(=O)C(C)C(O)C(C)C=CC(=O)O[C@H]2C(C)C(CC1)O[C@]1(CCC(C)C(CC(C)O)O1)C2C (some centres not stated) | -14% | nt | nt | nt | nt | nt
COc1cccc(C(=O)C2CCCN(Cc3ccccn3)C2)c1 (configuration not stated) | -4% | -19% | -11% | -10% | -4% | 7%
Nn1c(COc2ccc(Cl)cc2)n[nH]c1=S | -1% | 32µM* | 10% | -14% | ? | -8%
CN1[C@H]2CC(=O)C[C@@H]1[C@@H](O)C2 | 0% | nt | nt | nt | nt | nt
Cc1ccc(OCCn2cccc2/C=C2/C(=O)NC(=O)N(Cc3ccco3)C2=O)cc1 | -12% | -30% | nt | -35% | 2.7µM* | 4%
CN(C)S(=O)(=O)c1cc(NC(=O)COC(=O)Cc2ccccc2)ccc1Cl | ? | ? | -13% | -2% | 30µM* | 6%
CN(C)CC(C(=O)Cc1ccccc1)c1ccccc1 (configuration not stated) | 35µM* | 1% | nt | nt | -9% | 13%[57 µM]
CCCCCCC(C)(C)c1cc(OC)c2c(c1)OC(C)(C)[C@@H]1CC=C(C)C[C@@H]21 | -5% | nt | nt | nt | nt | nt
COc1ccc(N2CCN(C(=O)C3CCCN(S(=O)(=O)c4ccc5c(c4)CCCN5C(C)=O)C3)CC2)cc1 (configuration not stated) | -14% | ? | nt | ? | nt | 5%[57 µM]
SMILES | VDR inh | JMJD2A Tudor | L3MBTL1 block | BAZ2B inh | PLK1 PBD block | HP1b binding inh
C=CCN(CC#CCOc1ccccc1OC)CC=C | nt | nt | 6%[11.4 µM] | 50µM* | nt | nt
CC1CCN(S(=O)(=O)c2ccc(NN=C(C#N)C#N)cc2)CC1 | nt | nt | nt | 45µM* | nt | nt
O=C(O)c1ccc(-c2ccc3cc(C45CC6CC(CC(C6)C4)C5)c(O)cc3c2)cc1 | 56µM* | nt | nt | nt | nt | nt
OCCNCCc1c[nH]c2ccc(OCc3ccccc3)cc12 | 4% | 40µM* | nt | ? | -6% | -9%
COc1cc(C=C2C(=O)NC(=O)NC2=O)ccc1OS(=O)(=O)c1ccccc1[N+](=O)[O-] | 45µM* | 32µM* | nt | 50µM* | 2.7µM* | ?
CCOC(=O)C1=Nc2ccccc2/C1=C\c1c(O)n(C)c(=O)n(C)c1=O | ? | -16% | -1% | -13% | 13µM* | 24%
CCn1c(C)[n+](CC(O)COCC2CC=CCC2)c2ccccc21 (configuration not stated) | 18% | ? | nt | -1% | -1% | 13%
S=P(c1ccccc1)(c1ccccc1)c1c[nH]c2ccccc12 | nt | -35% | nt | nt | nt | nt
Cc1ccc(/C=C2\C(=O)NC(=O)N(CCc3ccc(F)cc3)C2=O)o1 | -25% | -24% | ? | -8% | 0.95µM* | 27%
Cc1cc(/C=C2\C(=O)NC(=O)N(c3cccc(F)c3)C2=O)c(C)n1-c1ccc(C(=O)O)c(Cl)c1 | 10% | -35% | ? | ? | -21% | 4%
CCOC(=O)c1ccc(-n2c(N)c(C(=O)NCC3CCCO3)sc2=S)cc1 (configuration not stated) | ? | ? | -9% | ? | 12µM* | 14µM*
CCOc1cc2c(cc1OCC)-n1cccc1C(c1c(O)cccc1OC)NC2 (configuration not stated) | 13% | 50µM* | nt | 45µM* | -2% | -23%
CCCCCCCCCC[n+]1cccc([C@@H]2CCCN2C)c1 | -22% | nt | nt | nt | nt | nt
Cc1cc(/C=C2/C(=O)NC(=O)N(c3ccccc3)C2=O)c(C)n1-c1ccc(F)cc1 | -26% | -18% | nt | nt | ? | 15%
Cc1cc(OC(C)C(=O)NCc2cccnc2)c2c3c(c(=O)oc2c1)CCC3 (configuration not stated) | -7% | 89µM* | nt | -8% | ? | 95%
O=[N+]([O-])c1cccc(CN2CCN(Cc3ccc(Cl)cc3)CC2)c1 | 1% | 0.79µM* | -20% | 20µM* | -16% | ?
CN1CCN(C(=O)Cc2ccccc2)CC1 | -13% | -7% | 5% | -8% | -20% | 65%

High-throughput results (PubChem BioAssay)
